This assay has as its target AT4G31550 (Arabidopsis thaliana, UniProt Q9SV15 228-325). As to the kind of experiment: DPI-ELISA; DPI-ELISA, streptavidin 384-well plate, 1-2 pmol biotinylated dsDNA per well, crude native E. coli extract, anti-His detection; buffer as in Brand et al. [46],; high values mean tight binding. The following applies: tags: C-terminal His (pET-DEST42); label: 5' biotin on forward strand; dsDNA, one strand shown. Background: In an ELISA, binding on a coated surface is turned into a signal by an enzyme label.
Chain of AT4G31550 (Q9SV15 228-325): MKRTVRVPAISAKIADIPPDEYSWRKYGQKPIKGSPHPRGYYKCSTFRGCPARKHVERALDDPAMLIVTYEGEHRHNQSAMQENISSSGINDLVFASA
As for AAAAAAAGCTTCTATAGCTCCATGGAAAA, the binding signal was determined as 0.515 ± 0.106 absorbance.
With AAAAAATCCATTCTTCGCGTTTATCCAAAA the figure was 0.53 ± 0.0849 absorbance; with AAAAAAAATACTGCGCACTTGCACTCAAAA, 0.6 ± 0.127 absorbance; with AAAAAATTACTATTACACACTTGGGGAAAA, 0.6 ± 0.127 absorbance.
For the sequence AAAAAACTACCTCTACTCTAGCCTTAAAAA, the binding signal amounted to 0.515 ± 0.0495 absorbance.
With AAAAAATGTTTTTTAGAGGTGTGCAAAAAA the figure was 0.57 ± 0.0849 absorbance.
AAAAAATTGGTTCTCATTTCTACTTCAAAA returned a binding signal of 0.57 ± 0.127 absorbance.
In the case of AAAAAAGGGCGAGCGCTGGATCCACAAAA it was 0.505 ± 0.106 absorbance; in that of AAAAAACGCTCCGTTTTTGCAATGCGAAAA, 0.61 ± 0.0707 absorbance.
In the case of AAAAAAATCACGGTTCGACCTCCAGCAAAA it was 0.7 ± 0.127 absorbance; in that of AAAAAATTGGCACACATGATCTCGGGAAAA, 0.56 ± 0.113 absorbance.
With AAAAAATCACAATACCTTCTCGTCATAAAA the figure was 0.58 ± 0.113 absorbance.
Regarding AAAAAATATATTTTCAGCTTTAATCTAAAA, the binding signal was determined as 0.685 ± 0.106 absorbance.
In the case of AAAAAAGCCTTTACCCTTGTTCCTCTAAAA it was 0.69 ± 0.17 absorbance; in that of AAAAAACCAGTCTACACCGCTGTAGGAAAA, 0.705 ± 0.0919 absorbance.
For AAAAAACCGACCTGCACGTCGCTGCTAAAA, the binding signal came out at 0.505 ± 0.106 absorbance.
With AAAAAATTCCGGCTTGACGCTGCATAAAAA the figure was 0.655 ± 0.106 absorbance; with AAAAAAGGAAAACGAGTTCATCTGGTAAAA, 0.585 ± 0.134 absorbance; with AAAAAACTGACCGTCAGCGCCCACGCAAAA, 1.45 ± 0.424 absorbance.
In the case of AAAAAATATCATTGTTACCGTTGCTAAAAA it was 0.465 ± 0.12 absorbance; in that of AAAAAATATCTGATCCAATTTAGGTCAAAA, 1.5 ± 0.0212 absorbance; in that of AAAAAAGCTTCTCATGTTGTCTTAGGAAAA, 0.695 ± 0.177 absorbance.
In the case of AAAAAACGGTAAGTCGACAAAA it was 0.545 ± 0.0354 absorbance; in that of AAAAAAGCTGTCACTGTAGTCGGTCCAAAA, 0.67 ± 0.0707 absorbance; in that of AAAAAATTCGGGACTAGTAGTGGTGAAAAA, 0.605 ± 0.0778 absorbance.
The sequence AAAAAAGCCCCTTGCGCCTCTCTACCAAAA gave a binding signal of 0.62 ± 0.0424 absorbance.
In the case of AAAAAATGAATCAATTTTTGGGCTTTAAAA it was 0.52 ± 0.113 absorbance; in that of AAAAAAACCCTGTGTCGGCCGATAAAAAA, 0.58 ± 0.099 absorbance.
With AAAAAATAAACGTGTTCATACTTAGTAAAA the figure was 0.61 ± 0.0707 absorbance; with AAAAAAGTTCGTGCTTAACCCAGTTTAAAA, 0.69 ± 0.099 absorbance.
With AAAAAAATGGTGCCGCTGAGCAAATTAAAA the figure was 0.555 ± 0.12 absorbance; with AAAAAATGTGCCCGTGTGTGCTCGCGAAAA, 0.73 ± 0.0849 absorbance.
Sequence AAAAAAAGTCTGCGGCTGCAGGGCGGAAAA gave a binding signal of 1.91 ± 0.368 absorbance.
Sequence AAAAAATGGATCTTTACTTTAGGCCAAAAA registered a binding signal of 0.92 ± 0.424 absorbance.
As to AAAAAAAAGAGCCTGGGGGTTCGCATAAAA, the binding signal is 0.655 ± 0.0636 absorbance.
In turn, AAAAAAGGCCGTTGGACCTCGGTCTAAAAA came in with a binding signal of 0.66 ± 0.0707 absorbance.
As for AAAAAATCCTGTTTGCGTTTGATTTTAAAA, the binding signal worked out at 0.51 ± 0.099 absorbance.
With AAAAAATAAATCGCGGCTACTGCTTCAAAA the figure was 0.55 ± 0.141 absorbance.
